Data on 19 sequences can be found in the supplement of paper PMC10681739.
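Also: Full-length recombinant human ETS1 or RUNX1 bound to double-stranded 36-bp genomic probes on microarrays, detected by protein-specific primary antibody and Alexa488 secondary, spot fluorescence as median of four replicate spots.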

In this assay the target is RUNX1 (UniProt Q01196). Put plainly: RUNX1 binding intensity (PBM fluorescence) in presence of ETS1, normalised to RUNX1-only experiment (arbitrary fluorescence units); higher = stronger binding. Conditions: RUNX1 concentration 2 nM; ETS1 concentration 25 nM. The protocol: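 Cooperative gcPBM on 36-bp genomic probes with neighbouring ETS1 and RUNX1 sites. Recombinant human RUNX1 (2 nM) was incubated alone or with ETS1 (25 nM) and detected with anti-RUNX1 antibody plus Alexa488 secondary. Values are medians over 4 replicate spots; the RUNX1+ETS1 data were normalised to the RUNX1-only data. The probes sit in constant array flanks that are not printed.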
RUNX1, sequence (Q01196 whole entry): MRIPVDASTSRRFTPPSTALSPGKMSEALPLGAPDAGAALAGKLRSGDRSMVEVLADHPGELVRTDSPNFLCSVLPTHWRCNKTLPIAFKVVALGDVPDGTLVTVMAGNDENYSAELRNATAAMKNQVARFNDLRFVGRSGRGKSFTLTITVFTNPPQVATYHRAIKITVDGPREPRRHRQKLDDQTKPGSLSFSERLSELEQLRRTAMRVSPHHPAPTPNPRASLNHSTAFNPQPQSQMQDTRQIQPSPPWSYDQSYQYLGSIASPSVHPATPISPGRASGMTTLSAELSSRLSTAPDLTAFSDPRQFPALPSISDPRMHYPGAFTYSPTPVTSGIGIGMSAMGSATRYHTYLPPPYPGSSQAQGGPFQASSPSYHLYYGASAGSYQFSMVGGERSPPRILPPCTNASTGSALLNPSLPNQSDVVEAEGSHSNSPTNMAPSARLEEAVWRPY
Turning to GATGACTTCCTCAGTTCAGGGCTATGTGCGGGGGAG, the RUNX1 binding intensity was 1060. For the sequence TGCAGCGCATCCTGGGACGTGCGGGCGGTGCATGAG, the RUNX1 binding intensity turned out to be 923. The same measure for AGCAGGGCTCGCCGGGAAATGTGGTTTCTCCAGCCG: 952; for TTACCCCGGCGGAACGGAGGCCTGCGGTCGCGGCGG: 1210. The same measure for AGAGCCACATCCCGCGCAGAGGACCGCGGCGACCGG: 927; for TCCTGCCCTCCCATCCTGTGGTCAGAGGCCAGGGCT: 1580. Turning to TGCAATTGGCAGACAGGAAACCGCGGCGTTTTCTGG, the RUNX1 binding intensity amounted to 1440. The figure for TATCGACAAAAGTTCCGGCCCGCGGTAGCGGAGGGA is 970. Regarding GACACAAGACAGTTTCCGTCAGTGGTTAAGCCCTAA, the RUNX1 binding intensity turned out to be 1270. On to CCACCATCTTTCCGGCTCCCTCGCGACCACCACGAC, for which the RUNX1 binding intensity worked out at 1970. The same measure for TTAGAGCTGACATCCTTGCGGTCCACAGCCTCCAAA: 1090; for ACGAGAGTCTAGAGGAAACCAACCCGCAACTCACTG: 868; for CCCTTCCTGTGAGGGAGGTTCCAGTTCCCACAGCGG: 1670. The figure for GCCCCTTTTTCCTGGGATGAGCGGTTAGCGGAGGGG is 1080; for AAGACACCAACGCTCGGAAACCGCCAGACACCAACG it is 916; for CAGACACCAACGCTCGGAAACCGCCAGACACCAAGG it is 888. With CAACCCAAGGGGATGTGCTCACTGCGGTGAGGAGGC, the RUNX1 binding intensity turned out to be 893.

As to GAAACGTCACCCAGAGGAAACCCACAAGGGGCGTGG, the RUNX1 binding intensity came out at 836.

Take CTCAGGTTATCTAGGAAATCTACCGCACGCTAAAGT: the RUNX1 binding intensity was 793.
